Where two headings read alike, the source gives them in different places.
Columns and labels:
Details in all cases: n = 1
[1] = system: T1, RSK2(Kin.Dom.2-C-terminal)
T1 construct: gene RPS6KA3

[2] = system: T2, RSK3(Kin.Dom.1-N-terminal)
T2 construct: gene RPS6KA2

[3] = system: T3, RSK3(Kin.Dom.2-C-terminal)
T3 construct: gene RPS6KA2

[4] = system: T4, RSK4(Kin.Dom.1-N-terminal)
T4 construct: gene RPS6KA6

[5] = system: T5, RSK4(Kin.Dom.2-C-terminal)
T5 construct: gene RPS6KA6

S6K1 = system: S6K1
SBK1 = system: SBK1
SGK2 = system: SGK2
SGK3 = system: SGK3
SGK = system: SGK
SIK2 = system: SIK2
SIK = system: SIK
SLK = system: SLK
SNARK = system: T6, SNARK
T6 construct: gene NUAK2

SNRK = system: SNRK
SRC = system: SRC
SRMS = system: SRMS
SRPK1 = system: SRPK1
SRPK2 = system: SRPK2
SRPK3 = system: SRPK3
[6] = concentration: 1 μM, replicates: in singlicate
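Also: KINOMEscan kinase panel screen.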

O=C(Nc1ccccc1)Nc1cccc(Oc2ccc3nccn3n2)c1
%Inh [1, 6]: 32%
%Inh [2, 6]: 9%
%Inh [3, 6]: 14%
%Inh [4, 6]: 0%
%Inh [5, 6]: 0%
%Inh (S6K1; [6]): 0%
%Inh (SBK1; [6]): 0%
%Inh (SGK2; [6]): 8%
%Inh (SGK3; [6]): 9%
%Inh (SGK; [6]): 0%
%Inh (SIK2; [6]): 12%
%Inh (SIK; [6]): 0%
%Inh (SLK; [6]): 12%
%Inh (SNARK; [6]): 0%
%Inh (SNRK; [6]): 0%
%Inh (SRC; [6]): 0%
%Inh (SRMS; [6]): 0%
%Inh (SRPK1; [6]): 0%
%Inh (SRPK2; [6]): 3%
%Inh (SRPK3; [6]): 29%

Cc1cc(-c2ccc3c(c2)CC[C@@H](N[C@@H](C)c2ccccc2)C3)cnc1N.Cl [GW412617]
%Inh [1, 6]: 47%
%Inh [2, 6]: 15%
%Inh [3, 6]: 0%
%Inh [4, 6]: 23%
%Inh [5, 6]: 0%
%Inh (S6K1; [6]): 4%
%Inh (SBK1; [6]): 17%
%Inh (SGK2; [6]): 0%
%Inh (SGK3; [6]): 0%
%Inh (SGK; [6]): 2%
%Inh (SIK2; [6]): 3%
%Inh (SIK; [6]): 12%
%Inh (SLK; [6]): 29%
%Inh (SNARK; [6]): 8%
%Inh (SNRK; [6]): 0%
%Inh (SRC; [6]): 4%
%Inh (SRMS; [6]): 0%
%Inh (SRPK1; [6]): 24%
%Inh (SRPK2; [6]): 0%
%Inh (SRPK3; [6]): 9%

COC(=O)c1c(-c2ccccc2)c2cc(OC)ccc2c(=O)n1Cc1ccccc1
%Inh [1, 6]: 41%
%Inh [2, 6]: 8%
%Inh [3, 6]: 21%
%Inh [4, 6]: 0%
%Inh [5, 6]: 27%
%Inh (S6K1; [6]): 8%
%Inh (SBK1; [6]): 2%
%Inh (SGK2; [6]): 0%
%Inh (SGK3; [6]): 16%
%Inh (SGK; [6]): 0%
%Inh (SIK2; [6]): 6%
%Inh (SIK; [6]): 1%
%Inh (SLK; [6]): 0%
%Inh (SNARK; [6]): 12%
%Inh (SNRK; [6]): 1%
%Inh (SRC; [6]): 8%
%Inh (SRMS; [6]): 0%
%Inh (SRPK1; [6]): 5%
%Inh (SRPK2; [6]): 9%
%Inh (SRPK3; [6]): 11%

Cc1ccc(NC(=O)Nc2cccc(C(F)(F)F)c2)cc1 [GSK955403]
%Inh ([1]; 1 µM): 0%
%Inh ([2]; 1 µM): 7%
%Inh ([3]; 1 µM): 27%
%Inh ([4]; 1 µM): 0%
%Inh ([5]; 1 µM): 23%
%Inh (S6K1; 1 µM): 2%
%Inh (SBK1; 1 µM): 0%
%Inh (SGK2; 1 µM): 7%
%Inh (SGK3; 1 µM): 0%
%Inh (SGK; 1 µM): 22%
%Inh (SIK2; 1 µM): 0%
%Inh (SIK; 1 µM): 0%
%Inh (SLK; 1 µM): 5%
%Inh (SNARK; 1 µM): 0%
%Inh (SNRK; 1 µM): 0%
%Inh (SRC; 1 µM): 15%
%Inh (SRMS; 1 µM): 0%
%Inh (SRPK1; 1 µM): 17%
%Inh (SRPK2; 1 µM): 5%
%Inh (SRPK3; 1 µM): 0%

Cc1cccc(-c2nc(-c3ccc(S(C)(=O)=O)cc3)sc2-c2ccnc(NCCc3ccccc3)c2)c1
%Inh [1, 6]: 0%
%Inh [2, 6]: 5%
%Inh [3, 6]: 0%
%Inh [4, 6]: 0%
%Inh [5, 6]: 0%
%Inh (S6K1; [6]): 0%
%Inh (SBK1; [6]): 0%
%Inh (SGK2; [6]): 2%
%Inh (SGK3; [6]): 0%
%Inh (SGK; [6]): 0%
%Inh (SIK2; [6]): 11%
%Inh (SIK; [6]): 7%
%Inh (SLK; [6]): 7%
%Inh (SNARK; [6]): 0%
%Inh (SNRK; [6]): 7%
%Inh (SRC; [6]): 0%
%Inh (SRMS; [6]): 0%
%Inh (SRPK1; [6]): 0%
%Inh (SRPK2; [6]): 23%
%Inh (SRPK3; [6]): 0%

Cc1cc(NCC(c2ccccc2)c2ccccc2)nc(NCc2ccc(C(F)(F)F)cc2)n1 [GW497681]
%Inh [1, 6]: 4%
%Inh [2, 6]: 0%
%Inh [3, 6]: 1%
%Inh [4, 6]: 0%
%Inh [5, 6]: 28%
%Inh (S6K1; [6]): 0%
%Inh (SBK1; [6]): 0%
%Inh (SGK2; [6]): 0%
%Inh (SGK3; [6]): 6%
%Inh (SGK; [6]): 0%
%Inh (SIK2; [6]): 0%
%Inh (SIK; [6]): 0%
%Inh (SLK; [6]): 0%
%Inh (SNARK; [6]): 0%
%Inh (SNRK; [6]): 0%
%Inh (SRC; [6]): 0%
%Inh (SRMS; [6]): 0%
%Inh (SRPK1; [6]): 0%
%Inh (SRPK2; [6]): 22%
%Inh (SRPK3; [6]): 0%

CCn1c(-c2ccccn2)nc2cnccc21 [SB-736398]
%Inh [1, 6]: 32%
%Inh [2, 6]: 5%
%Inh [3, 6]: 0%
%Inh [4, 6]: 1%
%Inh [5, 6]: 0%
%Inh (S6K1; [6]): 7%
%Inh (SBK1; [6]): 0%
%Inh (SGK2; [6]): 2%
%Inh (SGK3; [6]): 0%
%Inh (SGK; [6]): 3%
%Inh (SIK2; [6]): 3%
%Inh (SIK; [6]): 0%
%Inh (SLK; [6]): 8%
%Inh (SNARK; [6]): 0%
%Inh (SNRK; [6]): 0%
%Inh (SRC; [6]): 79%
%Inh (SRMS; [6]): 0%
%Inh (SRPK1; [6]): 0%
%Inh (SRPK2; [6]): 27%
%Inh (SRPK3; [6]): 5%

Reference: PMC5540273 (PLoS ONE, 2017)
